Calls of active or inactive are those of the source. Cut-off read from the data, not from the text of the source, unless noted: active = inhibition above about 80%; inactive = the rest.
Assays:
[1] = growth inhibition, single agents and combos, HTB85, cell-based, BGB or cisplatin IC20 combos, synergistic combos for chromothripsis tumors (AID 1671453); conditions: HTB85 osteosarcoma cells, drug combinations, stronger effect = higher value;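 note: cells exposed for 96 hours before readout; 0% = vehicle DMSO and 100% = high DMSO killing control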
[2] = growth inhibition, single agents and combos, CRL2098, cell-based, BGB or cisplatin IC20 combos, synergistic combos for chromothripsis tumors (AID 1671454); conditions: CRL2098 osteosarcoma cells, drug combinations, stronger effect = higher value;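 note: cells exposed for 96 h before readout; 0% = vehicle DMSO and 100% = killing by high DMSO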
[3] = growth inhibition, single agents and combos, HD-MB03, cell-based, BGB or cisplatin IC20 combos, synergistic combos for chromothripsis tumors (AID 1671455; in the data active = inhibition above about 83%;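 note: 0% = vehicle DMSO and 100% = high DMSO as cytotoxic control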); conditions: HD-MB03 medulloblastoma cells, stronger effect = higher value
[4] = growth inhibition, single agents and combos, UWB1.289, cell-based, BGB or cisplatin combos, synergistic combos for chromothripsis tumors (AID 1671456); conditions: UWB1.289 ovarian carcinoma cells, stronger effect = higher value;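 note: cells exposed to compound for four days; 0% = vehicle DMSO and 100% = killing by high DMSO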
[5] = growth inhibition, single agents and combos, LFS_MB_2R, cell-based, cisplatin combos, synergistic combos for chromothripsis tumors (AID 1671457); conditions: LFS_MB_2R medulloblastoma cells, stronger effect = higher value;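 note: cells exposed to compound for four days before readout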
[6] = growth inhibition, MDA-MB-436, cell-based, BGB or cisplatin combos, synergistic combos for chromothripsis tumors (AID 1671458; call rule not given here;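 note: cells exposed for 96 hours; 0% = vehicle DMSO and 100% = killing by high DMSO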); conditions: MDA-MB-436 breast carcinoma growth inhibition, drug combinations, stronger effect = higher value
[7] = UWB1.289_BRCA1 ovarian cancer growth, cell-based, BGB or cisplatin combinations (AID 1671459); conditions: UWB1.289 BRCA1 ovarian carcinoma, drug combinations, stronger effect = higher value
[8] = drug combination toxicity in non-malignant astrocytes – cell-based, BGB or cisplatin IC20 combos, cytotoxicity control for chromothriptic childhood tumor combination screen (AID 1671460); conditions: Human astrocytes, viability inhibition, drug combinations, at 0.5 µM, stronger effect = higher value;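 note: cells exposed to compounds for 96 hours before viability readout; 0% = vehicle and 100% = killing control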
[9] = BT084 cell growth, single and combined drugs, ICGC_MB145, cisplatin and BGB IC40 combos (AID 1671461); conditions: BT084 medulloblastoma cells, drug combinations, stronger effect = higher value;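 note: cells exposed to drugs for 96 hours; 0% = vehicle DMSO and 100% = high DMSO full killing control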
[10] = RCMB18 cell growth, single agent and combined, cisplatin and BGB IC40 combos (AID 1671462); conditions: RCMB18 medulloblastoma cells, stronger effect = higher value;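 note: cells exposed to compound for four days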
[11] = CRL1545 cell growth, single agent and combined, cisplatin and BGB IC20 combos (AID 1671464); conditions: CRL1545 osteosarcoma cells, stronger effect = higher value;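 note: cells exposed to compound for 96 hours before readout; 0% = vehicle DMSO and 100% = high DMSO killing control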
[12] = compounds altering viability of human ES cells (AID 493140; call rule not given here;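 note: cells exposed to compounds for four days before counting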); conditions: human embryonic stem cell survival screen; stronger effect = higher value
[13] = viability loss with induced miR-34 in A549 – imaging, A549 dox-inducible miR-34, nuclei and caspase counts, primary screen (AID 1347080;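 active = compounds whose cell count with miR-34 switched on is under 0.7 times the count with it off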); conditions: A549 miR-34 inducible, Hoechst nuclei count, 48 h
[14] = MELAS cybrid and Rieske KO viability enhancers – cell-based, MELAS cybrids, Rieske KO mouse fibroblasts, CellTiter-Glo, primary screen (AID 1508586;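 active = mean z-score across replicates of 1.96 or higher in either the MELAS or the Rieske mutant cell line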;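 note: z relative to plate mean and SD of compound and empty wells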); conditions: low glucose
[15] = P. berghei load reduction in hepatocytes – cell-based, HepG2, luciferase luminescence, HepG2 viability, primary screen (AID 624349; in the data active = parasite load remaining mostly below about 12%, no sharp cut-off; inactive = mostly above about 10%;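 note: 100% = mean of DMSO negative control wells on the same plate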); conditions: P. berghei liver stage in HepG2, luciferase luminescence, concentration not given here; parasite load remaining: stronger effect = lower value; viability: measured here: HepG2 viability without parasites
[16] = growth inhibition, single agent or in combination, cell-based, chromothripsis tumors, cisplatin or BGB combos (AID 1671449); conditions: LFS_MB_P medulloblastoma cells;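 note: cells exposed for 96 hours; 0% = vehicle DMSO and 100% = killing by high DMSO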
[17] = growth inhibition, single agent and combos, cell-based, chromothripsis tumors, cisplatin or BGB combos (AID 1671450); conditions: HDN33 neuroblastoma cells, stronger effect = higher value;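 note: cells exposed to compound for four days; 0% = vehicle DMSO and 100% = cell killing by high DMSO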
[18] = growth inhibition, single agents and combos, ICB984, cell-based, cisplatin or BGB combos, synergistic combos for chromothripsis tumors (AID 1671451; call rule not given here;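 note: cells exposed for 96 hours before readout; 0% = vehicle DMSO and 100% = killing by high DMSO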); conditions: ICB984 medulloblastoma cells, drug combinations, stronger effect = higher value
[19] = growth inhibition, single agents and combos, LFS_MB_1R, cell-based, cisplatin or BGB combos, synergistic combos for chromothripsis tumors (AID 1671452); conditions: LFS_MB_1R medulloblastoma cells, stronger effect = higher value;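 note: cells exposed for 96 hours before readout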
[20] = measured here: with BGB IC20, at 0.5 µM
[21] = measured here: with BGB IC20, at 5 µM
[22] = measured here: with cisplatin IC20, at 0.5 µM
[23] = measured here: with cisplatin IC20, at 5 µM
[24] = measured here: combination with BGB at IC20, at 0.5 µM
[25] = measured here: combination with cisplatin at IC20, at 0.5 µM
[26] = measured here: combo with BGB at IC20, at 0.5 µM
[27] = measured here: combo with cisplatin at IC20, at 0.5 µM
[28] = measured here: inhibition with BGB combination, at 0.05 µM
[29] = measured here: inhibition with cisplatin combination, at 0.05 µM
[30] = measured here: combination with cisplatin, at 0.5 µM
[31] = measured here: combination with cisplatin, at 5 µM
[32] = measured here: BGB combination, at 0.5 µM
[33] = measured here: BGB combination, at 5 µM
[34] = measured here: cisplatin combination, at 0.5 µM
[35] = measured here: cisplatin combination, at 5 µM
[36] = BGB combination, concentration series, at 5 µM
[37] = cisplatin combination, concentration series, at 5 µM
[38] = measured here: combo with BGB IC20
[39] = measured here: combo with cisplatin IC20
[40] = cisplatin combination, at 0.5 µM
[41] = measured here: BGB IC40 combination 0.05 uM, at 0.05 µM
[42] = measured here: BGB IC40 combination, at 0.05 µM
[43] = measured here: with BGB IC20 combination, at 0.5 µM
[44] = measured here: with cisplatin IC20 combination, at 0.5 µM
[45] = stronger effect = lower value, cell number ratio, induced over uninduced
[46] = measured here: relative caspase fold change +Dox/-Dox
[47] = measured here: total cells with miR-34 induction, stronger effect = lower value
[48] = measured here: total cells without miR-34 induction
[49] = MELAS cybrid survival, CellTiter-Glo 48 h, stronger effect = higher value
[50] = Rieske KO mouse fibroblast survival, CellTiter-Glo 72 h
[51] = measured here: combination with BGB IC40, at 0.05 µM

Nc1ncn(C2OC(CO)C(O)C2O)c(=O)n1 (centres undefined)
inhibition ([1]; at 0.5 µM): -6.96% (inactive)
inhibition [1, 20]: -12.6%
inhibition [1, 21]: 18.2%
inhibition [1, 22]: -13.1%
inhibition [1, 23]: 4.48%
inhibition ([1]; single agent, at 5 µM): 30.1%
inhibition ([2]; at 0.5 µM): -21% (inactive)
inhibition [2, 24]: -8.95%
inhibition [2, 25]: -58.6%
inhibition ([3]; at 0.5 µM): 2.06% (inactive)
inhibition [3, 26]: 4.05%
inhibition [3, 27]: 0.735%
inhibition ([4]; at 0.5 µM): 18.4% (inactive)
inhibition [4, 28]: 8.02%
inhibition [4, 29]: -5.92%
inhibition ([5]; at 0.5 µM): -0.31% (inactive)
inhibition [5, 30]: -2.9%
inhibition [5, 31]: 21.8%
inhibition ([6]; at 0.5 µM): 12.3% (inactive)
inhibition [6, 32]: 18%
inhibition [6, 33]: 23.9%
inhibition [6, 34]: 0.452%
inhibition [6, 35]: 23.8%
inhibition [7, 36]: 63.4%
inhibition ([7]; at 0.5 µM): 20.7% (inactive)
inhibition [7, 37]: 51%
inhibition [8]: 13.2% (inactive)
inhibition [8, 38]: 17.7%
inhibition [8, 39]: 11.2%
inhibition ([9]; at 0.5 µM): 10.9% (inactive)
inhibition [9, 40]: -8.96%
inhibition ([9]; cisplatin combination, at 5 µM): 53.9%
inhibition [9, 41]: 30.7%
inhibition ([9]; single agent, at 5 µM): 8.5%
inhibition ([10]; at 0.5 µM): 6.45% (inactive)
inhibition ([10]; cisplatin combo, at 5 µM): 53.3%
inhibition [10, 42]: -6.06%
inhibition [10, 30]: 6.83%
inhibition ([10]; single agent, at 5 µM): 41.5%
inhibition ([11]; at 0.5 µM): 0.69% (inactive)
inhibition [11, 43]: 16.1%
inhibition [11, 44]: -8.76%
inhibition ([11]; single agent, at 0.05 µM): -10.6%
inhibition ([11]; single agent, at 5 µM): 9.69%

O=C1OC(CN2CCOCC2)CN1N=Cc1ccc([N+](=O)[O-])o1 (centres undefined)
survival [12]: 5.92 (inactive)
fold change [13, 45]: 0.85 (inactive)
fold change [13, 46]: 1.96
cell count [13, 47]: 8420
cell count [13, 48]: 9900
z-score [14, 49]: -0.512 (inactive)
z-score [14, 50]: -0.452

CCC(=O)[C@@]1(C)[C@H](C)C[C@H]2[C@@H]3CCC4=CC(=O)C=C[C@]4(C)[C@H]3[C@@H](O)C[C@@]21C
survival [12]: 5.08 (inactive)
parasite load remaining [15]: 104% (inactive)
viability [15]: 73.1%
fold change [13, 45]: 0.901 (inactive)
fold change [13, 46]: 0.845
cell count [13, 47]: 7190
cell count [13, 48]: 7980
z-score [14, 49]: -0.53 (inactive)
z-score [14, 50]: 0.51

O=C(O)c1cc2cccc([N+](=O)[O-])c2[nH]1
fold change [13, 45]: 0.946 (inactive)
fold change [13, 46]: 0.523
cell count [13, 47]: 8560
cell count [13, 48]: 9040
z-score [14, 49]: -0.36 (inactive)
z-score [14, 50]: 0.315
inhibition ([16]; at 0.5 µM, stronger effect = higher value): -23.9% (inactive)
inhibition ([16]; measured here: combination with BGB IC20, at 0.005 µM): -6.46%
inhibition ([16]; measured here: combination with BGB IC40, at 0.005 µM): -31.7%
inhibition [16, 51]: -15.1%
inhibition ([16]; measured here: combination with cisplatin, at 0.5 µM, stronger effect = higher value): -30%
inhibition ([16]; measured here: combination with cisplatin, at 5 µM, stronger effect = higher value): -50.9%
inhibition ([17]; BGB combo, at 5 µM): -9.55%
inhibition ([17]; at 0.5 µM): -19.2% (inactive)
inhibition ([17]; cisplatin combo, at 5 µM): -1.64%
inhibition [17, 43]: -22.3%
inhibition [17, 44]: -18.1%
inhibition ([17]; single agent, at 5 µM): -9.97%
inhibition ([18]; BGB IC20 combo, at 0.005 µM): -35.7%
inhibition ([18]; BGB IC40 combo, at 0.005 µM): -62.5%
inhibition ([18]; BGB IC40 combo, at 0.05 µM): -61%
inhibition ([18]; at 0.5 µM): -39.2% (inactive)
inhibition ([18]; cisplatin combo, at 0.05 µM): -67.4%
inhibition ([18]; cisplatin combo, at 0.5 µM): -58.3%
inhibition ([18]; cisplatin combo, at 5 µM): -47.8%
inhibition ([18]; measured here: 5 uM single agent, at 5 µM): -25.3%
inhibition ([19]; at 0.5 µM): -25.3% (inactive)
inhibition [19, 51]: -24.6%
inhibition [19, 30]: -18.7%
inhibition [19, 31]: -30.6%
inhibition ([1]; at 0.5 µM): -15.9% (inactive)
inhibition [1, 20]: -41.2%
inhibition [1, 21]: -22.3%
inhibition [1, 22]: -7.91%
inhibition [1, 23]: -2.59%
inhibition ([1]; single agent, at 5 µM): -17.2%
inhibition ([2]; at 0.5 µM): -68.3% (inactive)
inhibition [2, 24]: -23.9%
inhibition [2, 25]: -78.8%
inhibition ([3]; at 0.5 µM): -5.12% (inactive)
inhibition [3, 26]: -8.83%
inhibition [3, 27]: 1.4%
inhibition ([4]; at 0.5 µM): -15.9% (inactive)
inhibition [4, 28]: -35.8%
inhibition [4, 29]: 40%
inhibition ([5]; at 0.5 µM): -32% (inactive)
inhibition [5, 30]: -28.5%
inhibition [5, 31]: -29.3%
inhibition ([6]; at 0.5 µM): -23.3% (inactive)
inhibition [6, 32]: -25%
inhibition [6, 33]: -42.9%
inhibition [6, 34]: -25.6%
inhibition [6, 35]: -40.6%
inhibition [7, 36]: -18.8%
inhibition ([7]; at 0.5 µM): -21.8% (inactive)
inhibition [7, 37]: -8.12%
inhibition [8]: -16% (inactive)
inhibition [8, 38]: -13.8%
inhibition [8, 39]: -5.7%
inhibition ([9]; at 0.5 µM): -15.5% (inactive)
inhibition [9, 40]: -11.3%
inhibition ([9]; cisplatin combination, at 5 µM): -2.07%
inhibition [9, 41]: -9.88%
inhibition ([9]; single agent, at 5 µM): -23.7%
inhibition ([10]; at 0.5 µM): -11.6% (inactive)
inhibition ([10]; cisplatin combo, at 5 µM): 27.1%
inhibition [10, 42]: -14.6%
inhibition [10, 30]: 5.09%
inhibition ([10]; single agent, at 5 µM): -41.3%
inhibition ([11]; at 0.5 µM): -22.4% (inactive)
inhibition [11, 43]: -10%
inhibition [11, 44]: -28.5%
inhibition ([11]; single agent, at 0.05 µM): 22.7%
inhibition ([11]; single agent, at 5 µM): -25.9%
